The text below walks through data of PubChem BioAssay (NCATS).

For test [1], the target named is Lysosomal acid glucosylceramidase (Homo sapiens) (UniProt P04062). The test is described as follows: Glucocerebrosidase-p2 (AID 348; in the data active = potency below about 10 µM; also: potency is read from the fitted curve at half-maximal effect). As to conditions: purified GBA, blue fluorogenic substrate, 40 min. Summed up: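 Normal human glucocerebrosidase (0.2 nM) with blue fluorogenic substrate (80 uM final) in citrate/phosphate pH 5.9 with 10mM sodium taurocholate, 0.01% tween-20; 40 min RT, NaOH/glycine stop; fluorescence Ex 365/Em 440; AC50 from a titration from 0.6 nM upwards.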

Test [2] is described as follows: AP1 Signaling Pathway (AID 357; active = well fitted curve in either direction with a large enough effect, not every such curve was filed as active; also: % is scaled to controls: 0 for no effect and ±100 for the full control effect). The following applies: ME-180 AP-1-bla reporter, EGF-induced, beta-lactamase ratio, 5 h; at 7.69 µM (top of the series) unless noted. The essentials: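 ME-180 cells with beta-lactamase reporter under AP-1 response element, stimulated with EC50 EGF; compounds tested in titration series, 5 h at 37 °C. CCF4 substrate added 2.5 h at room temperature; 460/530 nm emission ratio gave %activity and AC50.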

Test [3] addresses Cytochrome P450 1A2 (Homo sapiens) (UniProt P05177). The test can be described thus: p450-cyp1a2 (AID 410; calls by dose curve; also: potency is read from the fitted curve at half-maximal effect). The following applies: recombinant CYP1A2, luciferin-ME demethylation, luminescence; series mostly up to 57 µM. Summed up: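 O-Demethylation of luciferin 6' methyl ether by human CYP1A2 is monitored as luciferase luminescence. Substrate sits at Km (100uM); enzyme is 20nM. Values are scaled to 57 uM furafylline as maximal inhibition.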

Test [4] is described as follows: NFAT Signaling Pathway (AID 444; active = well fitted curve in either direction with a large enough effect, not every such curve was filed as active;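 also: carbachol stimulus at about its EC50 of 1 µM final; % is scaled to controls: 0 for no effect and ±100 for the full control effect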). As to conditions: Jurkat NFAT-bla M1, carbachol, beta-lactamase ratio, 5 h; at 7.69 µM (top of the series) unless noted. Summed up:
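Jurkat cells with NFAT-driven β-lactamase reporter and co-expressed M1 receptor, stimulated with carbachol (final 1 uM, ~EC50), compound titration, 5 h at 37 °C. CCF4 loaded 1 h at RT; 460/530 nm ratio gave %activity and AC50.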

A short description of test [5]: Stat Signaling Pathway (AID 446; active = well fitted curve in either direction with a large enough effect, not every such curve was filed as active;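 also: ME-180 cervical cancer cells given 40 pM IL-6 alongside compound; SIE-controlled beta-lactamase reporter measured as 460/530 nm FRET emission ratio; % is scaled to controls: 0 for no effect and ±100 for the full control effect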). As to conditions: ME-180 (cervical carcinoma) SIE beta-lactamase reporter, IL-6 stimulated, 5 h; at 7.69 µM (top of the series) unless noted. The essentials: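 Overnight-plated ME-180 cells bearing a STAT Inducible Element beta-lactamase reporter; 5 h co-exposure to compound and 40 pM IL-6; values normalized to 300 pM IL-6 and 125 nM JAK inhibitor controls.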

For test [6], the target named is Glucocorticoid receptor (Homo sapiens) (UniProt P04150). The test is described as follows: GR-GFP Redistribution (AID 450;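 active = compounds whose dose series gives a full or clear partial fitted curve of increased nuclear translocation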; also: potency is read from the fitted curve at half-maximal effect). The following applies: U2OS GR-GFP nuclear translocation, laser cytometry, 2 h.
The target is the same in test [7]. The test can be described thus: GR-EFC Redistribution (AID 451; calls by dose curve; also: potency is read from the fitted curve at half-maximal effect). The following applies: CHO-K1 GR-EFC translocation, beta-gal luminescence, 2 h. The essentials:
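CHO-K1 cells expressing nuclear EA and GR-ED fragments of b-gal; compounds titrated up to 46 uM final, 2 h at 37 C. GR nuclear translocation read as complemented b-gal luminescence after 1 h RT detection.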

Test [8] deals with Mitogen-activated protein kinase 10 (Mus musculus) (UniProt Q61831). The test is described as follows: JNK3 AlphaScreen Assay (AID 530; active = well fitted curve in either direction with a large enough effect, not every such curve was filed as active;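 also: kinase came from lysate of stimulated human HepG2 cells; signal reports phosphorylation of biotinylated GST-cJun 1-79 at Ser73 with 10 µM ATP; % is scaled to controls: 0 for no effect and ±100 for the full control effect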). As to conditions: JNK3 lysate, c-Jun phosphorylation; series mostly up to 57.1 µM. Summed up:
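Activity was read by AlphaScreen after JNK3-containing HepG2 lysate (cytokine pre-activated) phosphorylated biotinylated GST-cJun with 10 uM ATP at room temperature. Phospho-Ser73 cJun antibody with Protein-A acceptor beads provided detection.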
A general note: Alpha assays give light when donor and acceptor beads are brought close together.

Test [9] addresses 3',5'-cyclic-AMP phosphodiesterase 4B (Homo sapiens) (UniProt Q07343). The test can be described thus: qHTS Assay for Inhibitors of PDE-IV (AID 607; active = well fitted activation curve with a large enough effect in the main read-out, with a control signal flat, not every such curve was filed as active; also: % of control where 0% means no effect). As to conditions: HEK293 ACTOne CNG channel cells, membrane potential fluorescence; series mostly up to 22.9 µM. Summed up:
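Live HEK293 cells with a modified cyclic nucleotide-gated (CNG) channel report intracellular cAMP via membrane-potential dye fluorescence (ex 535/em 590 nm). Endogenous PDE-IV was targeted. Compounds were tested at up to 22.9 uM final; RO 20-1724 100 uM served as control.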

The target in test [10] is Cytochrome P450 3A4 (Homo sapiens) (UniProt P08684). The test is described as follows: qHTS Assay for Activators of Cytochrome P450 3A4 (AID 885). Also: nearly all actives have a fitted effect of over 65% in size. The following applies: recombinant CYP3A4, Luciferin-PPXE luminescence, 60 min; series mostly up to 57.1 µM. The essentials:
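Using 20nM recombinant human CYP3A4 in potassium phosphate (200mM), substrate Luciferin-PPXE at 25uM, luminescent luciferin detection followed a 60-min RT NADPH reaction; data scaled to 57 uM ketoconazole.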

Test [11] deals with Dual specificity protein kinase CLK4 (Homo sapiens) (UniProt Q9HAZ1). The test is described as follows: qHTS Assay for Inhibitors of CDC-like Kinase 4 (Kinase-Glo Assay) (AID 1770). Also: nearly all actives have a fitted effect of over 65% in size. Also: potency is read from the fitted curve at half-maximal effect. As to conditions: recombinant Clk4, Kinase-Glo ATP depletion luminescence; series mostly up to 66.7 µM. The essentials: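 Substrate mix (RS peptide 100 uM, ATP 1 uM) dispensed, compound pinned in, then Clk4 added to 25 nM final. Incubated 4.5 h at RT; Kinase-Glo reagent added, luminescence read after 5 min.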
A general note: In qHTS, concentration-response curves come from the screen itself.

Test [12] has the same target. The test can be described thus: qHTS Assay for Inhibitors of CDC-like Kinase 4 (ADP-Glo Assay) (AID 1771). Also: nearly all actives have a fitted effect of over 70% in size. Also: potency is read from the fitted curve at half-maximal effect. The following applies: recombinant CLK4, ADP-Glo luminescence; series mostly up to 80 µM. The essentials:
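Compounds are pin-transferred onto substrate mix (100 uM RS peptide, 1 uM ATP), then 25 nM Clk4 is added. After 1 hr at room temperature, ADP-Glo reagent runs 45 min, detection reagent 30 min, then luminescence is read.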

For test [13] the target is unchanged. The test can be described thus: qHTS Assay for Inhibitors of CDC-like Kinase 4 (ADP-FP Assay) (AID 1795). Also: nearly all actives have a fitted effect of over 60% in size. Also: potency is read from the fitted curve at half-maximal effect. The following applies: Transcreener ADP fluorescence polarization; series mostly up to 50 µM. Summed up: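 Clk4 6.25 nM; RS peptide 100 uM; ATP 1 uM; 25 mM Tris pH 7.5, 10 mM MgCl2; 1 h reaction. ADP detected via antibody/orange tracer FP displacement; TG003 positive control.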

The target of test [14] is Ubiquitin carboxyl-terminal hydrolase 1 (Homo sapiens) (UniProt O94782). The test is described as follows: Inhibitors of USP1/UAF1: Pilot qHTS (AID 504865).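 Also: rhodamine fluorescence freed from ubiquitin-rhodamine substrate followed over time; top concentration of the series differs between compounds; % is scaled to controls: 0 for no effect and ±100 for the full control effect; nearly all actives have a fitted effect of over 35% in size.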 As to conditions: purified USP1/UAF1, Ub-rhodamine cleavage fluorescence; series mostly up to 54.9 µM. Summed up: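 In 50mM HEPES pH 7.8 containing 0.5mM EDTA, 1mM TCEP, 0.1 mg/ml BSA and 0.01% Tween-20, 1nM USP1/UAF1 is exposed to compound for 15 min, then Ub-Rho (150nM final) is added and fluorescence is read over time.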

The nature of test [15]: Primary qHTS for small molecule stabilizers of the endoplasmic reticulum resident proteome: Secreted ER Calcium Modulated Protein (SERCaMP) assay (AID 1508630). Also: % is scaled to controls: 0 for no effect and ±100 for the full control effect. As to conditions: SH-SY5Y GLuc-SERCaMP (Gaussia luciferase released on ER calcium loss) secretion, thapsigargin, luminescence; series mostly up to 38.4 µM. The essentials: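 The SH-SY5Y reporter protocol was run at 3 concentrations up to 38.3 uM (primary) or 11 concentrations (follow-up): 16 h compound, 100 nM thapsigargin for 4 h, then extracellular luciferase luminescence.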

Test [16] has as its target Cytochrome P450 3A4 (Homo sapiens) (UniProt P08684). The test is described as follows: qHTS Assay for Inhibitors and Substrates of Cytochrome P450 3A4 (AID 884). Also: potency is read from the fitted curve at half-maximal effect; nearly all actives have a fitted effect of over 50% in size. The following applies: recombinant CYP3A4, Luciferin-PPXE luminescence; series mostly up to 57.1 µM. The essentials: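 Luminescent readout of luciferin produced by CYP3A4 (20 nM) dealkylation of Luciferin-PPXE, 25 uM (its KM). NADPH-driven reaction ran 60 min at RT after 10 min compound preincubation; data scaled to 57 uM ketoconazole as 100% inhibition.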

The target of test [17] is Cytochrome P450 2C19 (Homo sapiens) (UniProt P33261). The test is described as follows: qHTS Assay for Inhibitors and Substrates of Cytochrome P450 2C19 (AID 899). Also: potency is read from the fitted curve at half-maximal effect; nearly all actives have a fitted effect of over 60% in size. The following applies: recombinant CYP2C19, luciferin-H EGE luminescence; series mostly up to 57.1 µM. The essentials:
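5 nM human CYP2C19 with 10uM Luciferin-H EGE (at KM) in 50mM KPO4, compound preincubated 10 min at 37C, then NADPH regeneration for 60 min at 37C. Luciferin read by luminescence after detection reagent; normalized to 57uM ketoconazole as full inhibition.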

The structures appear in SMILES notation. Unmarked numbers belong to inactive results. Inconclusive results are not listed. The source made the active and inactive calls. Unless noted, calls follow the shape of the dose curve; as a rule, active = well fitted curve in the direction sought with a large enough effect; inconclusive = small, poorly fitted or top-dose-only effect, or another doubt; inactive = no such curve, though single readings can be large; an effect the other way counts as inactive or inconclusive.

Dual specificity protein kinase CLK4 (Homo sapiens), sequence (Q9HAZ1 whole entry, looked up): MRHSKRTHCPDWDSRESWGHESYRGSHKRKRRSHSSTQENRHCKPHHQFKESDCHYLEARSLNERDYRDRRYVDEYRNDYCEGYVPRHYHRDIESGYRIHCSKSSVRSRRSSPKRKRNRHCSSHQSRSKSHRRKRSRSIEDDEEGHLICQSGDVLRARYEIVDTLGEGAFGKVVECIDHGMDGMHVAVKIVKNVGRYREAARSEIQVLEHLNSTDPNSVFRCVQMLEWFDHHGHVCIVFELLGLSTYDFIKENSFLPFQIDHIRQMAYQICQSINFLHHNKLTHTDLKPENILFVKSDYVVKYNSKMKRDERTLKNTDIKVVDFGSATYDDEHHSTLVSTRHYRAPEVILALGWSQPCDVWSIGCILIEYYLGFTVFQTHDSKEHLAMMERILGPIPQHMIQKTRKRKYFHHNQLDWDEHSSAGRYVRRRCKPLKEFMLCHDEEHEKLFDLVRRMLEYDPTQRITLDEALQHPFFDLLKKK
Lysosomal acid glucosylceramidase (Homo sapiens), sequence (P04062 whole entry, looked up): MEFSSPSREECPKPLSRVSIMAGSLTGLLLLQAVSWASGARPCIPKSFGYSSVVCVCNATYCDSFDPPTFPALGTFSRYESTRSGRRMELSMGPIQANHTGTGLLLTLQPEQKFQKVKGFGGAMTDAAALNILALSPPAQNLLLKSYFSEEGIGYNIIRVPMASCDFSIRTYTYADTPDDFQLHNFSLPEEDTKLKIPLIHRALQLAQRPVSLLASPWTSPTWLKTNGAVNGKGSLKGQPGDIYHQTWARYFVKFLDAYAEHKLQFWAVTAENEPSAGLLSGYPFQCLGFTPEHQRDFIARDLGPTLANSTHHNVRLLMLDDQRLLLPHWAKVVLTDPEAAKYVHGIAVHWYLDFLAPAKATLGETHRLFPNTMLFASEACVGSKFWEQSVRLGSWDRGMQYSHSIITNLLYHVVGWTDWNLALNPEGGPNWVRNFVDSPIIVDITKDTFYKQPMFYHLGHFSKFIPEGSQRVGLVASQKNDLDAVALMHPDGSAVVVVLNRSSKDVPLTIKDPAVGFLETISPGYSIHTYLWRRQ
Cytochrome P450 1A2 (Homo sapiens), sequence (P05177 whole entry, looked up): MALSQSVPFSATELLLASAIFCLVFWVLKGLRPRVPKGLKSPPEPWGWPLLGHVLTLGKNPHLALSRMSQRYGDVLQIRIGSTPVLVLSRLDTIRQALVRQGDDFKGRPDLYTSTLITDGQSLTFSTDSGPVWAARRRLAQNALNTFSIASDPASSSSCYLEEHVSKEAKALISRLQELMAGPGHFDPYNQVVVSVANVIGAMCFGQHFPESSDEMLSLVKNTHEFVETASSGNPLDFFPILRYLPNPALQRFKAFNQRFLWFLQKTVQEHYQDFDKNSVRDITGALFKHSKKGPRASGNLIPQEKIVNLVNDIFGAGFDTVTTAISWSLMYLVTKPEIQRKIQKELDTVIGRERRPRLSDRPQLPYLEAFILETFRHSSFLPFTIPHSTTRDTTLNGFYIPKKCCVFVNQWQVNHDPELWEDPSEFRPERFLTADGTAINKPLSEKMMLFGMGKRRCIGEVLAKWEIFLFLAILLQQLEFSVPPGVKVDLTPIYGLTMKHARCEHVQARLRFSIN
Ubiquitin carboxyl-terminal hydrolase 1 (Homo sapiens), sequence (O94782 whole entry, looked up): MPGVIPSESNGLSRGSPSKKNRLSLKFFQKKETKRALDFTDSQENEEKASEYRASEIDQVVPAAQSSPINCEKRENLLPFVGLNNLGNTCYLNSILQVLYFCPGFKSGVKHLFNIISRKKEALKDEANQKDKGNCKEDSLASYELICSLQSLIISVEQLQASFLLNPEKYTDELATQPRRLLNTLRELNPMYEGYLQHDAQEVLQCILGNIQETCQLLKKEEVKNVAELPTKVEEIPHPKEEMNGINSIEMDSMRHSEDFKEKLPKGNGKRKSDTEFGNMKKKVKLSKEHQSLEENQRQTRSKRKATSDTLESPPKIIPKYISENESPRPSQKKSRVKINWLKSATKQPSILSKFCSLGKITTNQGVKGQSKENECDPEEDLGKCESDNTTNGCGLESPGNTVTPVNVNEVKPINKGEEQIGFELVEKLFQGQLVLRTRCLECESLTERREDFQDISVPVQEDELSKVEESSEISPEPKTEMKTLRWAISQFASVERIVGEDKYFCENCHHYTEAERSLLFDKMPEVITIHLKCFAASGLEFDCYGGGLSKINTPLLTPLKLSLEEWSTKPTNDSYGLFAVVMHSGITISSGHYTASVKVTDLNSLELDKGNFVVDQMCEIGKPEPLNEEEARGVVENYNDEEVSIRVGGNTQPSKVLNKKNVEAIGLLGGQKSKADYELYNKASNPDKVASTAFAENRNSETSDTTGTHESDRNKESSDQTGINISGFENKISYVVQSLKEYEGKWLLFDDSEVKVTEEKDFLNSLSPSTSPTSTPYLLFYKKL
Glucocorticoid receptor (Homo sapiens), sequence (P04150 whole entry, looked up): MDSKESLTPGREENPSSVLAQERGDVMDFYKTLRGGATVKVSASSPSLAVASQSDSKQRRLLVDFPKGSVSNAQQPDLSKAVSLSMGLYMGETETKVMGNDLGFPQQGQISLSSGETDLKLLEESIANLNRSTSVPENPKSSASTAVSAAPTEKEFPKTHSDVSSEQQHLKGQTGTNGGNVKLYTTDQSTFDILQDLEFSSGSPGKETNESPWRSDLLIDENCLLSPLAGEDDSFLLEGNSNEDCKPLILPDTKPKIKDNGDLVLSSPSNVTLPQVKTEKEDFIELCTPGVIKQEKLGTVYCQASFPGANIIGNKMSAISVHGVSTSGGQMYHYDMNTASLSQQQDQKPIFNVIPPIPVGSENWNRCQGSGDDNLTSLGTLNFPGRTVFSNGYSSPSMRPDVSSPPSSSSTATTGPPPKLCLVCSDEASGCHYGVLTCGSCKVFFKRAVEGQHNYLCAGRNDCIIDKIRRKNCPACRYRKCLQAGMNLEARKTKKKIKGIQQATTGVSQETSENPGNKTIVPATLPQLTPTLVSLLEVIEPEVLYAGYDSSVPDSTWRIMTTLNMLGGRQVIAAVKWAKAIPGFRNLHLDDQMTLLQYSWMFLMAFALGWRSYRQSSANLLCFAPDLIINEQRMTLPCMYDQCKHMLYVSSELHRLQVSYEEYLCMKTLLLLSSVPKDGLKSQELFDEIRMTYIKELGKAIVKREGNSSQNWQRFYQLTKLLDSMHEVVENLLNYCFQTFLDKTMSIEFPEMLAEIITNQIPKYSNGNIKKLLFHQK
3',5'-cyclic-AMP phosphodiesterase 4B (Homo sapiens), sequence (Q07343 whole entry, looked up): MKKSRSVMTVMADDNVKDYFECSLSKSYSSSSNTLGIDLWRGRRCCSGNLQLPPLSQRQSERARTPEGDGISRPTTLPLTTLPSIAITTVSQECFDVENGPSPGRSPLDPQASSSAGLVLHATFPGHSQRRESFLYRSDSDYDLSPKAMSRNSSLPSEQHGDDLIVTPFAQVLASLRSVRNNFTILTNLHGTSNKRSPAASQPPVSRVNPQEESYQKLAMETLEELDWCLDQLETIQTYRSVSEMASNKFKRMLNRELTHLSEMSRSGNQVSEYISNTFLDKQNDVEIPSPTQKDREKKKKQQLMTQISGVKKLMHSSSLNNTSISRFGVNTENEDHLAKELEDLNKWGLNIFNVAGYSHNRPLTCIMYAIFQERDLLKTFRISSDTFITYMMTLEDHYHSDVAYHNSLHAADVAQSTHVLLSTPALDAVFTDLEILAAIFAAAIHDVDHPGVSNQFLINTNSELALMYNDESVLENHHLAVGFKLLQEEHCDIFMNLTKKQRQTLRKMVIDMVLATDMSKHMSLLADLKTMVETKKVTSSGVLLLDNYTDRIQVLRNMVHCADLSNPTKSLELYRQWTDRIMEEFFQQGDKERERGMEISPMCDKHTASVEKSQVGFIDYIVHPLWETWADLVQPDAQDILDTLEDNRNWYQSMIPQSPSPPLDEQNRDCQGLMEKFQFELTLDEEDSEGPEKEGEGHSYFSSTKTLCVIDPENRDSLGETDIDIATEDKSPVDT
Cytochrome P450 3A4 (Homo sapiens), sequence (P08684 whole entry, looked up): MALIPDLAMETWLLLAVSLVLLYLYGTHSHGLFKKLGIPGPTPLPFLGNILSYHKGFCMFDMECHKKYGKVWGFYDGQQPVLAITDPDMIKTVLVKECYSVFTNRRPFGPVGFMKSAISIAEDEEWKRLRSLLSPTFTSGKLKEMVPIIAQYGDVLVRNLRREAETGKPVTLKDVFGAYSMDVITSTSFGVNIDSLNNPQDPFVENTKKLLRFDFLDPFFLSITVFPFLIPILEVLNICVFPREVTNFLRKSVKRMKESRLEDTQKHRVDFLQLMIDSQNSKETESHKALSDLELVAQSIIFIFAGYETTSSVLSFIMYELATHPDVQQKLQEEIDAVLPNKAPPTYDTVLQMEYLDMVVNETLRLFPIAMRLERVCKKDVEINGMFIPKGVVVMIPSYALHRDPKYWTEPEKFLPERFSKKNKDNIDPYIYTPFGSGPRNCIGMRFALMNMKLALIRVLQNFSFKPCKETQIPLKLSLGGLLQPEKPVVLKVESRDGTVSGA
Cytochrome P450 2C19 (Homo sapiens), sequence (P33261 whole entry, looked up): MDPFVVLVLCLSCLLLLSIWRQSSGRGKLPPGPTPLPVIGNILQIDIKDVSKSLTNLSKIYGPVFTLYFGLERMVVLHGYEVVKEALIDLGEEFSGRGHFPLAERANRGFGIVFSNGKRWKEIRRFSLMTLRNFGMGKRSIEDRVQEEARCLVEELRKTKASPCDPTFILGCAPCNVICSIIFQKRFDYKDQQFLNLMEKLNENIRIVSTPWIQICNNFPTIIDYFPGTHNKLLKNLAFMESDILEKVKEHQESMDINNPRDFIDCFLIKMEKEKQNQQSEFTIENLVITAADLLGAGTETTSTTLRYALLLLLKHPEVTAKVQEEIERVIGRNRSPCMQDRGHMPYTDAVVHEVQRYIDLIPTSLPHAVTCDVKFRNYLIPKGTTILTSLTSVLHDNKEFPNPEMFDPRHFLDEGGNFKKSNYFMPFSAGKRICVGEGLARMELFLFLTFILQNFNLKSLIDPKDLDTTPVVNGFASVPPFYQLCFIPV

`Cn1c(=O)c(-c2ccc(F)c(F)c2)nc2cncnc21`: the Potency in [1] was more than 11.4 µM; in test [3], 0.158 µM (active); in test [6], more than 9.22 µM; in test [7] it was more than 46 µM. For the same compound, the results for the activity change, negative = inhibition in test [2] and in test [4] were 10% and -5.02%, respectively. Besides, in test [5], the activity, negative = inhibition was -7.37%. Moreover, the Potency entry in test [8], in test [9], in [10], in test [11], in test [12] and in [13] was “inactive” throughout. Further, in [14], the Potency entry is “inactive”. Also, the result in [15] was inactive.

In the case of `COc1ccccc1CCn1c(=O)c(-c2cccc(Cl)c2)nc2cncnc21`, the Potency is more than 11.4 µM in test [1]; 0.316 µM (active) in test [3]; more than 9.22 µM in test [6]; more than 46 µM in [7]; 6.31 µM (active) in test [16]; 0.251 µM (active) in [17]. Also, the activity change, negative = inhibition was -3.94% in test [2] and -27.9% in test [4]. Also, in [5], the activity, negative = inhibition is -13%. In addition, the Potency entry in [8], in [10], in [11], in [12], in test [13] and in test [14] was “inactive” in each case. In test [15], the result was inactive.

Consider `c1nc(NCCN2CCOCC2)c2cc(-c3ccoc3)ccc2n1`, for which the Potency in test [1] is more than 11.4 µM; in test [3], 12.6 µM (active); in [6], more than 46 µM; in test [7], more than 46 µM; in test [11], 0.708 µM (active); in [12], 0.891 µM (active). Moreover, the Potency in test [13] was 0.355 µM (active). The activity change, negative = inhibition in [2] was -17.7%; in test [4], -0.57%. The activity, negative = inhibition in test [5] is -6.63%. Further, the Potency result in [8], in [9], in test [10] and in test [14] was “inactive” throughout. In addition, the result in test [15] was inactive.

Regarding `COc1ccc(-n2c(=O)c(-c3cccc(Cl)c3)nc3cncnc32)cc1`, the Potency in test [1] is more than 11.4 µM; in test [3], 1 µM (active); in test [6], more than 9.22 µM; in test [7] it was more than 46 µM. Also, the values for the activity change, negative = inhibition in test [2] and in test [4] were -20.5% and -14.1%, respectively. Also, the activity, negative = inhibition in test [5] is -4.36%. Moreover, the Potency result in test [8], in test [9], in [10], in test [11], in test [12] and in [13] was “inactive” throughout. Moreover, in test [14], the Potency result is “inactive”. Moreover, in test [15], the outcome was inactive.

Regarding `Cc1cnc(CNc2ccnc(-c3ccccc3C)n2)cn1`, the Potency was more than 11.4 µM in test [1], 12.6 µM (active) in [3], more than 46 µM in test [6] and more than 46 µM in [7]. Further, the activity change, negative = inhibition is 3.37% in test [2] and -3.78% in test [4]. Also, the activity, negative = inhibition in test [5] was -1.97%. For the same compound, the Potency entry in test [8], in test [9], in test [10], in test [11], in test [12] and in test [13] was “inactive” each time. Moreover, in test [14], the Potency result is “inactive”. In [15], the outcome was inactive.

Consider `COCCn1c(=O)c(-c2cn(C)c3ccccc23)nc2cnc(OCc3ccccc3)nc21`, for which the Potency in [1] was more than 11.4 µM; in test [3], 5.01 µM (active); in [6], more than 9.22 µM; in test [7], more than 46 µM. In addition, the activity change, negative = inhibition was -1.93% in test [2] and -4.76% in [4]. Moreover, the activity, negative = inhibition in [5] is 23.6%. For the same compound, the Potency entry in [8], in test [10], in [11], in test [12], in test [13] and in test [14] was “inactive” each time. Further, in [15], the outcome was inactive.
